Several values for one entry are separate records, joined by “and”; a condition that tells them apart may be missing. Equal values may be shown once.
Assays:
Assay in all cases: thermal shift delta Tm vs DMSO control; higher = stronger stabilization (binding)
Settings in all cases: 12.5 µM; protein concentration 2 µM
LOC_OS04G57630-cb004 = system: LOC_OS04G57630-cb004
How it was run: (§1)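 Compounds dissolved in DMSO were added to purified rice kinase domain constructs, which had been expressed in E. coli, for differential scanning fluorimetry. Each well held 19.5 μl of 2 μM kinase in 100 mM potassium phosphate pH 7.5, 150 mM NaCl, 10% glycerol and 5 × SYPRO Orange. Fluorescence was followed from 25°C to 95°C at a rate of 0.05°C/s. Shifts in Boltzmann-fitted melting temperature are triplicate means relative to DMSO-only protein.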

LOC_OS05G07850-cb002 = system: LOC_OS05G07850-cb002
How it was run: as §1

LOC_OS05G16824-cb004 = system: LOC_OS05G16824-cb004
How it was run: as §1

LOC_OS05G28520-cb001 = system: LOC_OS05G28520-cb001
How it was run: as §1

LOC_OS05G30820-cb001 = system: LOC_OS05G30820-cb001
How it was run: as §1

LOC_OS05G43570-cb004 = system: LOC_OS05G43570-cb004
How it was run: as §1

LOC_OS06G16330-cb003 = system: LOC_OS06G16330-cb003
LOC_OS06G16330-cb003, sequence (as listed by the source): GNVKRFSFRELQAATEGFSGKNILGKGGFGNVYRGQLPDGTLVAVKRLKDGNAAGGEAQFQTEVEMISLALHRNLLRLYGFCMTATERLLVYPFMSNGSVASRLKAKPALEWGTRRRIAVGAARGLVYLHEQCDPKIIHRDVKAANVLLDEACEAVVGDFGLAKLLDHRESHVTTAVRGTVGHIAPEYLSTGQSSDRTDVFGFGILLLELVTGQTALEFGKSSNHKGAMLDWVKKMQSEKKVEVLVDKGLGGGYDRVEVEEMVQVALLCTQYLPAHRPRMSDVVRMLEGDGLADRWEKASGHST
How it was run: as §1

LOC_OS06G22820-cb001 = system: T1, LOC_OS06G22820-cb001
T1 sequence (whole entry): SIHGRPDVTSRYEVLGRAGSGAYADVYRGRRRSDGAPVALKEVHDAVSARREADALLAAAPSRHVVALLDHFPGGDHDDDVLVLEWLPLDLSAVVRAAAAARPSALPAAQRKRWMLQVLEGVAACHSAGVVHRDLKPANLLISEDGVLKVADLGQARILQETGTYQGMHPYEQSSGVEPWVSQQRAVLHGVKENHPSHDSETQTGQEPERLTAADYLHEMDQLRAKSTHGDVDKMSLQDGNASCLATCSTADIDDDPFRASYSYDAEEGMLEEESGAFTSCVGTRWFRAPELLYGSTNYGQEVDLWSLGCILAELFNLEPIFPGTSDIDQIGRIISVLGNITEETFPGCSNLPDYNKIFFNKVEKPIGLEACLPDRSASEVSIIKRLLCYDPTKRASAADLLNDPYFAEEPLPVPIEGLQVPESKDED
How it was run: as §1

LOC_OS07G06570-cb004 = system: LOC_OS07G06570-cb004
How it was run: as §1

LOC_OS07G07230-cb001 = system: LOC_OS07G07230-cb001
How it was run: as §1

Row | Structure (SMILES) | thermal shift delta Tm (LOC_OS04G57630-cb004) | thermal shift delta Tm (LOC_OS05G07850-cb002) | thermal shift delta Tm (LOC_OS05G16824-cb004) | thermal shift delta Tm (LOC_OS05G28520-cb001) | thermal shift delta Tm (LOC_OS05G30820-cb001) | thermal shift delta Tm (LOC_OS05G43570-cb004) | thermal shift delta Tm (LOC_OS06G16330-cb003) | thermal shift delta Tm (LOC_OS06G22820-cb001) | thermal shift delta Tm (LOC_OS07G06570-cb004) | thermal shift delta Tm (LOC_OS07G07230-cb001)
1 | N#Cc1c(O)c2c(-c3ccc(-c4ccccc4O)cc3)csc2[nH]c1=O | 0.93 °C | 0.59 °C | -0.44 °C | 1.06 °C | 0.78 °C | 1.18 °C | 1.03 °C | 0.91 °C | 1.2 °C | 0.19 °C
2 | Oc1ccc(-c2nc(-c3ccc(F)cc3)c(-c3ccncc3)[nH]2)cc1 | 0.57 °C | 1.26 °C | – | 1.33 °C | 0.88 °C | 1.13 °C | 0.09 °C | 0.97 °C | 1.08 °C | 0.48 °C
3 | Cc1cc(Nc2cc(N3CCN(C)CC3)nc(/C=C/c3ccccc3)n2)n[nH]1 [ENMD-2076 L-(+)-Tartaric acid] | 4.1 °C | 11.2 °C | 10.9 °C | 5.68 °C | 1.55 °C | 0.7 °C | 5.83 °C | 0.62 °C | 1.73 °C | 0.39 °C
4 | Cc1cnc(Nc2ccc(N3CCN(C)CC3)cc2)nc1Nc1cccc(S(=O)(=O)NC(C)(C)C)c1 | 2.45 °C | 10.4 °C | 7.7 °C | 1.9 °C | 0.89 °C | 0.98 °C | 5.92 °C | 0.43 °C | 0.63 °C | -0.42 °C
5 | Cc1ccccc1-n1c(Cn2nc(-c3cccc(O)c3)c3c(N)ncnc32)nc2cccc(C)c2c1=O | – | 0.71 °C | -1.12 °C | 0.91 °C | 0.79 °C | 0.31 °C | – | – | – | 1 °C
6 | CCN(CC)CCCC(C)Nc1ccnc2cc(Cl)ccc12 (stereo not given) [Chloroquine Phosphate] | 0.53 °C | 0.78 °C | -0.51 °C | 0.02 °C | 0.51 °C | 0.55 °C | -3.04 °C | 0.22 °C | 0.72 °C | 0.52 °C
7 | CC[C@@H]1C(=O)N(C)c2cnc(Nc3ccc(C(=O)N[C@H]4CC[C@H](N5CCN(CC6CC6)CC5)CC4)cc3OC)nc2N1C(C)C [Volasertib (BI 6727)] | 0.28 °C | 1.33 °C | 2.5 °C | -0.32 °C | 0.58 °C | 0.4 °C | 0.46 °C | 0.34 °C | 0.62 °C | -0.12 °C
8 | C[C@H](Nc1ncnc2nc[nH]c12)c1cc2cccc(Cl)c2c(=O)n1-c1ccccc1 [Duvelisib (IPI-145, INK1197)] | -0.24 °C | 0.17 °C | 0.84 °C | 0.82 °C | 0.45 °C | 0.49 °C | 0.28 °C | 0.69 °C | 0.07 °C | 12.2 °C
9 | CN(C)S(=O)(=O)c1ccc2c(c1)/C(=C/c1cc3c([nH]1)CCCC3)C(=O)N2 | 1.35 °C | 7.38 °C | -3.8 °C | 1.28 °C | 1.28 °C | 0.71 °C | – | 1.01 °C | 1.01 °C | 0.86 °C
10 | C[C@@H](N)[C@H]1CC[C@H](C(=O)Nc2ccncc2)CC1 | 0.06 °C | 0.75 °C | 1.53 °C | 0.81 °C | 0.41 °C | 0.43 °C | 0.4 °C | 0.94 °C | 0.98 °C | 0.08 °C
11 | C[C@H](NC(=O)c1c(N)nn2cccnc12)c1cc2cccc(C#Cc3cnn(C)c3)c2c(=O)n1-c1ccccc1 | -0.07 °C | 0.09 °C | 2.93 °C | 0.27 °C | 0.07 °C | 0.11 °C | -0.63 °C | 0.3 °C | 1.69 °C | 0.62 °C
12 | CCCCCCCCCCCCCCCCCCOP(=O)([O-])OC1CC[N+](C)(C)CC1 [Perifosine (KRX-0401)] | -0.56 °C | -0.07 °C | – | -1.23 °C | -0.15 °C | -0.61 °C | – | 0.39 °C | -2.82 °C | -2.65 °C
13 | O=C(O)c1cc(O)c2c(c1)[C@@H]([C@H]1c3cc(C(=O)O)cc(O)c3C(=O)c3c(O[C@@H]4O[C@H](CO)[C@@H](O)[C@H](O)[C@H]4O)cccc31)c1cccc(O[C@@H]3O[C@H](CO)[C@@H](O)[C@H](O)[C@H]3O)c1C2=O [Sennoside B] | -0.43 °C | -1.7 °C | – | 2.58 °C | 0.73 °C | 1.55 °C | -0.98 °C | 1.61 °C | 4.56 °C | -0.03 °C
14 | Cc1ncc(CO)c(CO)c1O [Pyridoxine] | -0.04 °C | 0.43 °C | – | -0.11 °C | 0.06 °C | 0.36 °C | -0.45 °C | 0.67 °C | 1.06 °C | 0.72 °C
15 | NC(=O)Nc1cc(-c2cccc(F)c2)sc1C(=O)N[C@H]1CCCNC1 | 3.39 °C | 11.9 °C | 10.8 °C | 0.35 °C | 1.33 °C | 1.05 °C | 9.93 °C | 0.87 °C | 1.07 °C | -0.31 °C
16 | C[C@@H]1CCN(C(=O)CC#N)C[C@@H]1N(C)c1ncnc2[nH]ccc12 | -0.1 °C and 0.49 °C | 2.97 °C and 3.63 °C | -1.07 °C and 0.7 °C | 0.03 °C and 0.86 °C | 0.42 °C and 0.38 °C | 0.33 °C and 0.16 °C | 0.7 °C and 0.62 °C | 0.46 °C and 1.08 °C | 0.55 °C and 1.39 °C | 0.32 °C and -0.21 °C
17 | Cc1csc(-c2nnc(Nc3ccc(Oc4ncccc4-c4ccnc(N)n4)cc3)c3ccccc23)c1 | 0.49 °C | 6.74 °C | 1.04 °C | 0.38 °C | 0.85 °C | 0.03 °C | 3.12 °C | 0.66 °C | 0.09 °C | 0.17 °C
18 | Cc1nc(NC(=O)N2CCC[C@H]2C(N)=O)sc1-c1ccnc(C(C)(C)C(F)(F)F)c1 [Alpelisib (BYL719)] | -0.02 °C | 7.19 °C | -1.37 °C | 0.17 °C | 0.38 °C | 0.29 °C | 0.44 °C | 0.57 °C | 1.48 °C | 0.13 °C
19 | CS(=O)(=O)N1CCN(Cc2cc3nc(-c4cccc5[nH]ncc45)nc(N4CCOCC4)c3s2)CC1 [Pictilisib (GDC-0941)] | -0.38 °C | 5.5 °C | 0.86 °C | 0.48 °C | 0.36 °C | 0.46 °C | 0.57 °C | 0.43 °C | 0.46 °C | 0.23 °C
20 | O=C(c1ccc(F)c(F)c1Nc1ccc(I)cc1F)N1CC(O)([C@@H]2CCCCN2)C1 [Cobimetinib (GDC-0973, RG7420)] | 0.22 °C | 0.2 °C | -1.19 °C | 0.07 °C | 0.47 °C | 0.39 °C | -0.17 °C | 0.43 °C | 1.59 °C | 0.43 °C

— the supplement of paper PMC9694430
